Assay outcomes: PubChem, several laboratories
Phagocytosis inh – inhibitors of macrophage phagocytosis. inhibition, % at 5 µM. J774A.1 macrophage IgG-bead phagocytosis, imaging. AID 1029. 0.07% of 110,000 active;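 active = inhibition above the mean of the plate negative controls plus 5 SD, cut at about 13% in these data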;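 note: phagocytic index as fraction of beads internalized from green versus red external bead signal; plate controls were DMSO negative control for no effect and cytochalasin-D positive control for full effect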
VCAM1 TNFa inh – reduces TNF alpha induced VCAM1 expression in HUVEC. HUVEC TNFa-induced VCAM-1 immunofluorescence, high-content imaging. inhibition, % at 2 µM. 0.48% of 95,000 active. AID 802;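 active = inhibition above the batch mean plus 3 SD, with images confirmed as a hit by eye, cut at about 37% in these data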;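 note: 0% = TNF-stimulated DMSO wells and 100% = unstimulated control wells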
cytoskel mod – modifiers of cytoskeleton assembly. HUVEC TNFa F-actin phalloidin imaging, high content. inhibition, % at 2 µM. 0.18% of 91,000 active. AID 836;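 active = inhibition above the batch mean plus 3 SD and confirmed as a hit by visual image inspection, cut at about 30% in these data, passing the limit was not always enough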
E-sel TNF inh – TNF alpha driven E-selectin expression inhibition | HUVEC TNFa-induced E-selectin immunofluorescence, high content | inhibition, % at 2 µM | 0.71% of 120,000 active | AID 1246;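 active = inhibition above the batch mean plus 3 SD, and confirmed as a hit on visual image review, cut at about 43% in these data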;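 note: 0% = TNF-stimulated DMSO wells and 100% = unstimulated control wells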
sdo1 growth – restores growth of sdo1-depleted yeast; S. cerevisiae sdo1-depleted JHY4D growth rescue, OD600 30 h; hits give high values; pdr5 snq2 efflux-pump mutant strain; AID 817; z-score at 10 µM; 0.21% of 140,000 active;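 active = z-score above 3 at both the 24 hr and the 30 hr optical density reads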;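 note: z-score against mean and SD of all compound wells on the same plate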
HUVEC tox TNFa – toxic to HUVEC cells under TNF alpha stimulation; HUVEC TNFalpha-stimulated, Hoechst cell count, imaging; cell count reduction, % at 2 µM; 0.17% of 93,000 active;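 active = cell count reduction exceeding the screen mean by over 5 SD, scaled to untreated wells per plate, cut at about 78% in these data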;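 note: cells counted after 24 h of TNF alpha exposure following the 1 h pretreatment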
Active calls of the source: *. In the library only some 1.2% were active in any assay of this set; here they are far more common.

For O=C(/C=C/Nc1cccc(C(F)(F)F)c1)c1ccco1 the results were E-sel TNF inh -30.
Screening CN(Cc1nc(Cc2cccc(F)c2)no1)CC1CCOCC1 returned E-sel TNF inh 9.
Screening O=C(Nc1cccs1)Nc1c(F)c(F)cc(F)c1F returned Phagocytosis inh -19 and sdo1 growth 0.95.
For CCOC(=O)c1nnc(-c2ccc(C)cc2)nc1Oc1ccccc1Cl the results were Phagocytosis inh 0, VCAM1 TNFa inh 3, cytoskel mod 10, E-sel TNF inh 28, sdo1 growth -2.3 and HUVEC tox TNFa -16.
COc1ccc(CCNC(=O)CSc2nc(-c3ccco3)cc(C(F)(F)F)n2)cc1OC was read as Phagocytosis inh 0, VCAM1 TNFa inh 10, cytoskel mod -24, E-sel TNF inh 68*, sdo1 growth 0.14 and HUVEC tox TNFa -19.
For COc1ccc(CNC(=O)c2cc3c(s2)CS(=O)C3)cc1 (centres undefined) the results were Phagocytosis inh 0, VCAM1 TNFa inh 4, cytoskel mod 8, E-sel TNF inh 21, sdo1 growth -0.39 and HUVEC tox TNFa -38.
C=CCN1C(c2ccccc2)=CS/C1=C(\C#N)c1nnc2n1CCCCC2 was read as Phagocytosis inh 2, E-sel TNF inh 63* and sdo1 growth -2.4.
COc1ccccc1C(=O)Nc1nnn(C)n1 was read as Phagocytosis inh -1, VCAM1 TNFa inh 53, cytoskel mod -32, sdo1 growth -0.43 and HUVEC tox TNFa 78*.
COc1cccc(OC)c1NC(=O)CN1CCC(NC(=O)c2cccc(F)c2)CC1 was read as VCAM1 TNFa inh 100*, cytoskel mod 70*, E-sel TNF inh 23, sdo1 growth 0.93 and HUVEC tox TNFa 92*.
For O=C(Nc1ccc(OC(F)(F)F)cc1)c1[nH]ncc1[N+](=O)[O-] the results were E-sel TNF inh -17.
Screening COc1ccc(-c2nnc(NC(=O)C3=COCCO3)o2)cc1 returned sdo1 growth 1.8.
Screening O=S(=O)(c1cccs1)N1CCN(CC(O)COc2cccc(Br)c2)CC1 (centres undefined) returned Phagocytosis inh 1, VCAM1 TNFa inh 94*, cytoskel mod -13, E-sel TNF inh -8, sdo1 growth -0.88 and HUVEC tox TNFa 55.
Screening O=C(NCc1ccccn1)C1CCN(S(=O)(=O)c2cc(Cl)ccc2Cl)CC1 returned E-sel TNF inh -4.
O=C(COc1ccc(/C=N/NC(=O)C(=O)N2CCCCCC2)cc1)Nc1ccccc1Cl was read as Phagocytosis inh -5, E-sel TNF inh 70* and sdo1 growth 0.96.
`C=CCc1cc(/C=N\NC(=O)CSc2nnc(CCCc3ccc(OC)c(C)c3)o2)cc(OC)c1O` gave Phagocytosis inh -2, VCAM1 TNFa inh 24, cytoskel mod -12, E-sel TNF inh 17, sdo1 growth 0.04 and HUVEC tox TNFa 2.
COc1cc2c3nnc(-c4ccc(F)cc4)c-3cn(Cc3ccccc3)c2cc1OC was read as Phagocytosis inh 0, VCAM1 TNFa inh 5, cytoskel mod 33*, E-sel TNF inh 15, sdo1 growth 0.75 and HUVEC tox TNFa -12.
For O=C(CCCN1C(=O)/C(=C/c2ccccc2Cl)SC1=S)Nc1ccccn1 the results were Phagocytosis inh -7 and sdo1 growth -0.88.
For CCOC(=O)c1c(C)c(C(=O)Nc2ccc3c(c2)OCCO3)c(C)n1C the results were Phagocytosis inh 0, E-sel TNF inh 96* and sdo1 growth -0.62.
`Cc1ccc(OCC(=O)N2CCN(C(=O)Cc3ccccc3)CC2)cc1` gave Phagocytosis inh -1, VCAM1 TNFa inh -11, cytoskel mod 71*, E-sel TNF inh 5, sdo1 growth 0.1 and HUVEC tox TNFa 7.
`N/C(Cc1cccs1)=N\OC(=O)COc1ccc(Br)cc1Cl` gave VCAM1 TNFa inh 70*, cytoskel mod 37*, E-sel TNF inh 6, sdo1 growth -2.4 and HUVEC tox TNFa -42.
For COc1ccc(S(=O)(=O)n2ccc(-c3ccc(OCCN(C)c4ccccn4)cc3)n2)cc1 the results were VCAM1 TNFa inh 0, cytoskel mod 66*, E-sel TNF inh 29, sdo1 growth 0.12 and HUVEC tox TNFa -16.
CC12CCC3(CO)COC(c4ccccc4O1)C2C3 (centres undefined) was read as Phagocytosis inh -1, E-sel TNF inh 55* and sdo1 growth -0.31.
